From PubChem BioAssay (NCI)
Compounds without any hit were thinned out: in the full panel of roughly 79,000, 15% have a hit. Values without a mark were called inactive. The source made the active and inactive calls. No stated cut-off is given here; in the data, active means growth inhibition above about 70%; inactive means the rest.

How the values were obtained:
[1] = NCI Yeast Anticancer Drug Screen. Data for the rad50 strain (AID 155);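 further: 0% = growth of vehicle-only cultures of the same strain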; settings: S. cerevisiae rad50 strain growth inhibition; at 50.0 µM; active compounds read high
Summary of the method: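 Growth of the mutant yeast was measured after compound exposure and referenced to vehicle-treated cultures.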

[2] = NCI Yeast Anticancer Drug Screen. Data for the mec2-1 strain (AID 157); settings: S. cerevisiae mec2-1 strain, at 50.0 µM, active compounds read high
Summary of the method: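 Test agents were screened against the mec2-1 yeast strain, with defined DNA repair or cell cycle alteration. Growth was scored as inhibition against vehicle-only controls.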

[3] = NCI Yeast Anticancer Drug Screen. Data for the sgs1 mgt1 strain (AID 161);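 further: 0% = growth of cultures given vehicle only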; settings: S. cerevisiae sgs1 mgt1 strain, at 50.0 µM, active compounds read high
Summary of the method: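 Read-out: growth inhibition vs vehicle controls. Cells: mutant yeast strain deficient in DNA damage repair.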

[4] = NCI Yeast Anticancer Drug Screen. Data for the cln2 rad14 strain (AID 165);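 further: 0% = growth equal to vehicle treated cultures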; settings: S. cerevisiae cln2 rad14 strain, at 50.0 µM, active compounds read high
Summary of the method: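 Growth of compound-exposed yeast (cln2 rad14 genotype) measured and expressed as inhibition relative to vehicle.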

[5] = NCI Yeast Anticancer Drug Screen. Data for the bub3 strain (AID 167); settings: S. cerevisiae bub3 mutant strain, at 50.0 µM, active compounds read high
Summary of the method: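 Whole-cell yeast assay. The mutant strain was incubated with compounds, and growth inhibition was determined by comparison with vehicle-treated cells.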

[6] = NCI Yeast Anticancer Drug Screen. Data for the mlh1 rad18 strain (AID 175); settings: S. cerevisiae mlh1 rad18 strain growth inhibition; at 50.0 µM; active compounds read high
Summary of the method: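 In this whole-cell yeast screen, a strain with altered DNA damage repair is challenged with compound, and its growth is measured against matched vehicle-treated controls.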

Compound	growth inhibition [1]	growth inhibition [2]	growth inhibition [3]	growth inhibition [4]	growth inhibition [5]	growth inhibition [6]
Cn1cnc2nc(N)[nH]c(=O)c21	37.2%	6.45%	2.5%	-14.4%	-0.95%	13.7%
O=S(=O)(N/C(=C(\NS(=O)(=O)c1ccccc1)c1ccccc1)c1ccccc1)c1ccccc1	63.7%	6.15%	39%	18.3%	60.9%	61.2%
CC(=O)N(C(C)=O)C(CS)C(=O)O (stereo not given)	4.1%	-11.8%	2.85%	14.8%	9.05%	2.6%
OCC(O)c1ccc(Cl)cc1 (stereo not given)	-23%	-17.6%	-14.8%	-14%	-15.8%	-0.3%
CCN1CCCC(Nc2nc(Nc3ccc(Cl)c(Cl)c3)nc3ccc(Cl)cc23)C1 (stereo not given)	99.2% (active)	99.7% (active)	99.7% (active)	99.5% (active)	99.4% (active)	99.5% (active)
Cc1ccc(C)c(NC(=O)C(=O)C(C#N)c2c(Cl)cccc2Cl)c1 (stereo not given)	-23.2%	16.5%	44.5%	-24.4%	6.35%	28.9%
O=c1ccn2n1Cc1ccccc1C2	-25.9%	-20.8%	-17.9%	13.3%	-6.05%	-20.6%
Clc1cc(Cl)c(Cl)c(Cl)c1Cl	-4.1%	-9.95%	-0.15%	12.8%	-2.7%	13.9%
CCCCCCCCCc1cc(-c2ccc(C=O)s2)sc1-c1ccc(C=O)s1	8.8%	-4.5%	-8.8%	-3.6%	-12.9%	0.4%
CN(C)CCCN1c2ccccc2Sc2ccc3ccccc3c21	-0.35%	-3.45%	-43%	-25.9%	8.95%	14.8%
O=C(O)Cc1ccc(N2N=C(c3ccccc3)CC2=O)cc1	5.3%	-5.05%	-13.6%	35%	22.4%	-9.3%
COc1cc(/C=C/c2ccccn2)oc(=O)c1	5.2%	-6.7%	-2.05%	-14.3%	-12.1%	7.9%
CN(C)Cc1ccccc1COC(=O)c1ccc([N+](=O)[O-])cc1Cl	-8.9%	-12.6%	10.8%	-29.1%	3.65%	-34.1%
COc1ccc2cc3n(c2c1)CCc1cc(OC)c(OC)cc1-3	13.6%	-10.8%	5.9%	23.9%	3%	14.2%
O=C(Nc1ccc(Br)cc1)c1ccccc1	14.4%	20.9%	0.35%	-31.5%	0.8%	22.1%
CCOC(=O)Nc1cc2c(c(N)n1)N=C(c1ccc(Cl)cc1Cl)CN2	33.4%	-29.5%	25.6%	-5.1%	-6%	-8.45%
CCOC(=O)NC(CC)CO (stereo not given)	-13.1%	-22.9%	-14%	16.1%	5.55%	-6.9%
OC(c1ccc(Cl)cc1)c1nc2ccccc2[nH]1 (stereo not given)	40.8%	18.4%	35.5%	15.9%	19.1%	33.5%
CCOC(=O)c1nc2ccc(C(F)(F)F)cc2nc1NCc1ccc(F)cc1	-13.9%	7.6%	20.7%	10.2%	12.9%	-48.2%
O=C(c1ccccc1)n1c2ccccc2c2ccccc21	9.55%	-3.3%	17.6%	-1%	26.2%	26.2%

Compound	growth inhibition [1]	growth inhibition [2]	growth inhibition [3]	growth inhibition [4]	growth inhibition [5]	growth inhibition [6]
O=NC1C(Cl)C2CC1C1C(Cl)C(Cl)CC21 (stereo not given)	35%	14.7%	52.9%	40.4%	27.4%	33.1%
N#CCCn1[nH]c(=O)c(Cl)c(Cl)c1=O	6.95%	4.6%	-3.9%	-6.8%	4.15%	-3.3%
O=c1[nH]cccc1O	5.2%	5.5%	-17%	10.4%	-8.8%	7.25%
O=C(NC(Cc1ccccc1)C(=O)NC(Cc1c[nH]c2ccccc12)C(=O)O)OCc1ccccc1 (stereo not given)	1.9%	7.45%	-3.95%	-7.3%	-3.55%	12.2%
CC1=C(/C=C/C(C)=C/C=C/C(C)=C/C=C/C=C(C)/C=C/C=C(C)/C=C/C=C(C)/C=C/C=C(\C)C(=O)O)C(C)(C)CCC1	3.7%	25.6%	-21.8%	18.6%	7.6%	-2.1%
CC1(C)CC(C(N)=O)C(C)(C)N1O (stereo not given)	13%	7.55%	23.6%	17.9%	23.8%	7.1%
CCOC(=O)/C(=C/c1cc(OC)ccc1OC)P(=O)(OCC)OCC	6.05%	-12.9%	-17.6%	-25.1%	4.65%	-0.9%
O=C(Cc1ccc(Cl)cc1)NCCc1ccccc1	-1.4%	-14.6%	-5.15%	32.9%	18.4%	7.3%
Cc1ccc(/C=N/NS(=O)(=O)c2ccccc2)cc1	18.4%	13.8%	15.6%	-16.7%	12.1%	24.9%
COc1ccc(N2C(=O)C3c4[nH]c5ccccc5c4C4CCC(C(C)(C)C)CC4C3C2=O)cc1OC (stereo not given)	46.8%	18.4%	14.8%	-3.4%	44.2%	38.1%
CC(CNC(N)=O)(CNC(N)=O)c1ccccc1	-4.75%	-9.05%	-11.8%	-21.6%	-0.45%	-25.1%
O=C(CN1C(=O)CC(c2ccccc2)(c2ccccc2)C1=O)N1CCN(CCO)CC1	-0.35%	-4.6%	-22.1%	-5.25%	-16.2%	2.3%
O=c1nc(NCCc2c[nH]c3ccccc23)ccn1C1OC(CO)C(O)C1O (stereo not given)	19.1%	4.5%	2.35%	15.1%	-1.45%	7.25%
COc1ccc(/C=C2\N=C(NN)N=C2Cl)cc1	-8.2%	-30.9%	4.55%	23.4%	-0.35%	-13.3%
CCOC(=O)C1(C(F)(F)F)N=C(CC)OC(N2CCOCC2)=N1 (stereo not given)	-23.9%	-12.6%	-18.7%	10.1%	-16%	-27.1%
CCOC(=O)c1cc(N)c(C(=O)OCC)cc1N	4.15%	-16.5%	-1.3%	3.6%	8.65%	10.3%
Cc1ccc(S(=O)(=O)OC2CC(C(C)(C)C)CCC2c2ccccc2)cc1 (stereo not given)	-29.1%	-7%	-48.9%	-84.2%	-5.15%	5.9%
CN1NC2(CCCCC2)ON=C1c1ccccc1	5.35%	-5.5%	11.1%	7.9%	-6.35%	10.7%
CCCC(/C(C)=N/NC(N)=O)C1CCCCC1 (stereo not given)	14.2%	7.45%	-2.6%	1%	-5.1%	2%
CCCCN(CCCC)C(=O)C(=O)C(C#N)c1ccc(C)cc1 (stereo not given)	-7%	-0.8%	6.15%	17.6%	20.7%	-9.3%
